# Measured values published in PubChem BioAssay (NCATS).
# Unmarked numbers belong to inactive results. How the calls were made is not given here.
# System: HIV-1 nucleocapsid protein NCp7 (binding to TG oligonucleotide)
# Experiment: HIV Nucleocapsid (AID 346);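 further: potency is for inhibitors that block NC binding and lower polarization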
# Conditions: HIV-1 NC / fluorescein-TGTGTGTG probe, fluorescence polarization
# Method: NCGC Assay Overview: HIV-1 nucleocapsid protein (HIV-1 NC) is a small (6.5 kDa) basic zinc-finger protein which participates in packaging of viral genomic RNA. The spacing and metal-chelating residues (3 Cys, 1 His) of the Cys-X2-Cys-X4-His-X4-Cys Zn fingers are conserved among all known retroviruses (J. Med. Chem. 1998, 41, 1371-1381). HIV-1 NC was assayed for its binding to the consensus sequence single-stranded 5'-TGTGTGTG. […] High salt was included to increase the stringency of binding and inhibitor screen. Reducing agents and zinc were present to stabilize the nucleocapsid zinc-finger protein.
# NCGC Assay Protocol Summary: Buffer. Hepes pH 7.5, 250mM NaCl, 1uM ZnCl2. 0.004% polyethylene glycol 20000. TCEP (100 uM) and 2-Mercaptoethanol (5 mM), added fresh the day of the experiment. Reagents/Controls. 10 nM TG4xF only in columns 3 and 4 as negative control. 10 nM TG4xF/100 nM HIV-1 NC in columns 1, 2, 5-48. Titration of control compound NSC-13778 (from 20 mM, then 1:2) pin-transferred to column 2. Assay Steps. Two uL of reagents were dispensed to 1536-well Kalypsys black plates. The plates were centrifuged for 1 min at 1000 rpm. Compounds and controls (20 nL) were transferred via Kalypsys PinTool. The plates were incubated for 1 hr at room temperature, and then read on ViewLux (Perkin-Elmer). High-throughput CCD imager using fluorescein polarization filter set and 45 seconds exposure time.
# Potency means the concentration at half of the fitted maximal effect.
row,Structure (SMILES),Potency [µM]
1,c1ccc(CNc2nc(-c3ccc4c(c3)OCO4)nc3ccccc23)cc1,> 20
2,COC(=O)N1CCC2(CC1)CN(C(=O)Nc1cccc(F)c1)C2,> 20
3,COc1ccc(C(=O)N2CCC[C@@]3(CCN(Cc4ccccc4OC)C3)C2)cc1,> 20
4,COC(=O)N1CCC[C@@]2(CCN(Cc3nccs3)C2)C1,> 20
5,N#Cc1ccc(CN2CC[C@@]3(CCCN(C(=O)c4ccco4)C3)C2)cc1,> 20
6,O=S(=O)(c1ccccc1)N1CCC2(CC1)CN(Cc1nccs1)C2,> 20
7,N#Cc1ccc(CN2CCCC3(CCN(C(=O)c4csnn4)CC3)C2)cc1,> 20
8,Cc1nc2cnc(N3CCNCC3)nc2n(CCC#N)c1=O,> 20
9,COc1ccc(-c2nc3cnc(N4CCN(C)CC4)nc3n(C)c2=O)cc1,> 20
10,Cc1nc2cnc(Nc3ccccc3)nc2n(C2CC2)c1=O,> 20
11,CS(=O)(=O)Nc1cccc(-c2nc(NCc3cccnc3)c3ccccc3n2)c1,> 20
12,COCCn1c(=O)c(-c2cccc(C#N)c2)nc2cnc(OCc3ccccc3)nc21,> 20
13,COCCNc1cc(-c2c(C)noc2C)ncn1,> 20
14,CN(C)C(=O)c1ccc(-c2cncnc2NCCN2CCOCC2)cc1,> 20
15,CC(=O)N1CCC2(CCCN(c3ccccn3)C2)CC1,> 20
16,O=C(Nc1ccccc1)N1CC2(CCN(C(=O)c3ccncc3)CC2)C1,> 20
17,O=c1c(-c2cccc(Cl)c2)nc2cncnc2n1-c1ccccc1,> 20
18,c1cncc(CNc2ncnc3ccc(-c4cccnc4)cc23)c1,> 20
19,COc1cccc(Cn2c(=O)c(-c3cccs3)nc3cnc(Nc4cccc(OC)c4)nc32)c1,> 20
20,COc1ccccc1-c1ccc2ncnc(NCCNC(C)=O)c2c1,> 20

row,Structure (SMILES),Potency [µM]
1,Cc1noc(C)c1-c1nc(Nc2ccncc2)c2ccccc2n1,> 20
2,O=c1c(-c2ccccc2)nc2cnc(N3CCOCC3)nc2n1CCc1ccccc1,> 20
3,CN(Cc1ccco1)c1ncnc2ccc(-c3cccc(NS(C)(=O)=O)c3)cc12,> 20
4,Cc1noc(C)c1-c1cc(N(C)C)ncn1,> 20
5,Cn1cc(-c2nc3cnc(Oc4cccc(Cl)c4)nc3n(C3CC3)c2=O)c2ccccc21,> 20
6,COc1ccc(-c2nc3cnc(Oc4cccc(Cl)c4)nc3n(C[C@H]3CCCO3)c2=O)cc1,> 20
7,Cc1cccc(CNc2ccnc(-c3ccccc3Cl)n2)c1,> 20
8,COc1ccc(Oc2ncc3nc(-c4cc(F)cc(F)c4)c(=O)n(C4CC4)c3n2)cc1,> 20
9,O=c1c(-c2cc(F)cc(F)c2)nc2cnc(N3CCOCC3)nc2n1Cc1ccc(F)cc1,> 20
10,O=S(=O)(c1ccccc1)N1CCC2(CCN(Cc3nccs3)CC2)CC1,> 20
11,COc1ccc(CNc2ncnc3ccc(-c4ccccc4OC)cc23)c(OC)c1,> 20
12,CCNc1ncc2nc(-c3ccc(OC)cc3)c(=O)n(Cc3ccc(F)cc3)c2n1,> 20
13,COc1ccccc1CN1CCCC2(CCN(C(=O)c3cccn3C)CC2)C1,> 20
14,Cc1ccccc1-c1cc(NCCN2CCOCC2)ncn1,> 20
15,CN1CCN(c2ncnc3ccc(-c4ccc(C(=O)N(C)C)cc4)cc23)CC1,> 20
16,Cc1noc(C)c1-c1nc(NC2CCNCC2)c2ccccc2n1,> 20
17,COc1ccc(Oc2ncc3nc(-c4ccc(Cl)cc4)c(=O)n(C4CC4)c3n2)cc1,> 20
18,COCC(=O)N1CCC2(CC1)CCN(C(=O)NC(C)C)CC2,> 20
19,COc1ncc2nc(-c3ccccc3)c(=O)n(C3CC3)c2n1,> 20
20,COc1ccc2[nH]cc(CCNc3ncnc4ccc(-c5ccc6c(c5)OCO6)cc34)c2c1,> 20
